Laboratory results: PubChem BioAssay AID2279 (Southern Research Specialized Biocontainment Screening …, 2010)
Measured potencies and affinities stand elsewhere. Calls of active or inactive are those of the source. How the calls were made is not given here.

Assay: CCR5-tropic HIV-1 fusion blockers – cell-based, CCR5-tropic Env, dose response (AID 2279)
Conditions: CCR5-tropic HIV-1 Env, reporter read-out; series mostly up to 50 µM

outcome, inactive:
O=C(Nc1cc(C(=O)Nc2ccccc2C(=O)O)cc(C(=O)Nc2ccccc2C(=O)O)c1)c1ccccc1, O=C(NCCc1ccccc1)c1ccc2c(=O)[nH]c3c(C(=O)NCC4CCCO4)sc(=S)n3c2c1 (stereo not given), O=[N+]([O-])c1cc(Cl)cc(/C=N/NC(=S)Nc2ccc(S(=O)(=O)N3CCOCC3)cc2)c1O, CC1=C(C(=O)Nc2ccccc2)C(c2ccc(Cl)cc2)n2c(s/c(=C/c3cccc(OCC(=O)O)c3)c2=O)=N1 (stereo not given), O=C(O)c1cc(-c2ccc(/C=C3\NC(=O)N(c4ccc(Cl)cc4)C3=O)o2)ccc1Cl, CCS(=O)(=O)C1=NN2C(=N)/C(=C\c3ccc(OS(=O)(=O)c4ccccc4)c(OC)c3)C(=O)N=C2S1, COc1ccc(NC(=O)c2c[nH]n3c(=O)cc(C4CCN(C(=O)OC(C)(C)C)CC4)nc23)cc1Cl, CCOc1cc(Br)cc(C(c2c(C(=O)O)[nH]c3ccccc23)c2c(C(=O)O)[nH]c3ccccc23)c1O, CCS(=O)(=O)C1=NN2C(=N)/C(=C\c3ccc(OCCOc4cccc(OC)c4)c(OC)c3)C(=O)N=C2S1, O=C(O)c1cc(N2N=C(C(F)(F)F)/C(=C/C=C/c3ccco3)C2=O)ccc1Cl, O=C(O)/C(CC(=O)c1ccc(Cl)cc1)=N/Nc1ccc([N+](=O)[O-])cc1[N+](=O)[O-], COc1cc(/C=C2\C(=N)N3N=C(S(C)(=O)=O)SC3=NC2=O)ccc1OC(=O)c1ccco1, NS(=O)(=O)c1cc(C(=O)NC2CCSc3ccccc32)ccc1Cl (stereo not given), Cc1cc(Cl)ccc1OC(C)C(=O)Nc1ccc(S(=O)(=O)Nc2cnc3ccccc3n2)cc1 (stereo not given), COc1cc(/C=C2\C(=N)N3N=C(S(C)(=O)=O)SC3=NC2=O)ccc1OC(=O)c1cccs1, O=C(CCN1C(=O)/C(=C/c2ccco2)SC1=S)Nc1ccc(C(=O)O)c(O)c1, Cc1cc(/C=C2\C(=N)N3N=C(S(C)(=O)=O)SC3=NC2=O)c(C)n1Cc1ccccc1, O=C(COc1cccc2ccccc12)Nc1ccc(Cl)cc1C(=O)O, COc1cc(/C=C2\SC(=Nc3ccccc3)N(CCc3c[nH]c4ccccc34)C2=O)ccc1OC(C)C(=O)O (stereo not given), O=C(O)CSc1ncnc2c1sc1nc(-c3ccccc3)c3c(c12)CCC3, COc1ccc(/C=C2/SC(=S)N(CC(=O)O)C2=O)cc1OCc1ccc(Cl)cc1, O=C(CCCN1C(=O)/C(=C/c2cccs2)SC1=S)Nc1ccc(O)c(C(=O)O)c1, CSc1nc(SCC(=O)O)c2sc3nc(-c4ccccc4)c4c(c3c2n1)CCC4, Cc1ccc(NS(=O)(=O)c2ccc(N/N=C/c3ccccc3OCC(=O)O)c([N+](=O)[O-])c2)c(C)c1, COc1cccc(C2C3=C(N=c4s/c(=C\c5ccc(OCC(=O)O)cc5)c(=O)n42)c2ccccc2CC3)c1 (stereo not given), CCOC(=O)c1c(N2C(=O)Nc3cc(Cl)c(Cl)cc3N2O)sc2c1CCCCC2, Cc1cc(Cl)ccc1OC(C)C(=O)Nc1ccc(C(=O)Nc2ccccc2C(=O)O)cc1 (stereo not given), O=C(O)c1ccccc1NS(=O)(=O)c1ccc(NNC(=S)Nc2ccc(OC(F)F)cc2)c([N+](=O)[O-])c1, COc1cc(/C=N/NC(=O)C(Cc2c[nH]c3ccccc23)NC(=O)OCc2ccccc2)cc([N+](=O)[O-])c1O (stereo not given), N#Cc1c(SCC(=O)Nc2nc3ccc(Br)cc3s2)sc2c(O)cc(=O)[nH]c12, COc1cccc(OCCOc2ccc(/C=C3\C(=N)N4N=C(S(C)(=O)=O)SC4=NC3=O)cc2OC)c1, O=C(O)COc1ccc(/C=N/NC(=O)c2ccc(-c3csc(Nc4ccc(Cl)cc4)n3)cc2)cc1, N#Cc1c(-c2ccccc2)nc(SCC(=O)Nc2ccc(OC(F)(F)Cl)cc2)[nH]c1=O, COC(=O)c1sc(-c2ccc(C(C)(C)C)cc2)cc1NC(=O)COCC(=O)O, O=C(O)COc1ccc(/C=C/C(=O)c2ccc(C3CCCCC3)cc2)cc1
